# Source: PubChem BioAssay
# MCF10A rerep: inducers of DNA re-replication in MCF 10A breast cells | MCF 10A DNA re-replication, Hoechst nuclear intensity, 48 h | Potency, µM (series often up to 46.1 µM), hits mostly activators | 350,000 compounds, 2.9% hits; further: nearly all actives have a fitted effect of over 50% in size
# SW480 rerep: induces DNA re-replication in SW480 colon adenocarcinoma cells; SW480 DNA re-replication, Hoechst DNA content imaging, 48 h; Potency, µM (doses to about 46.1 µM), most hits filed as activators; 340,000 compounds, 1.8% hits; further: nearly all actives have a fitted effect of over 55% in size
#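 250 cells/well; 23 nL cpd via pin tool; 48 hr, 37 C, 5% CO2; Hoechst 40 min; imager read of total nuclear intensity, ex 405/em 500-530 nm.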
# KB-3-1 tox: KB-3-1 parental cell cytotoxicity; 400,000 compounds, 1.4% hits; Potency, µM (titrated, usually from 46.1 µM), actives largely listed as cytotoxic; AID 1347075; KB-3-1 viability, CellTiter-Glo ATP luminescence, 72 h; further: nearly all actives have a fitted effect of over 60% in size
#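 Parental KB-3-1 viability, qHTS format: 72 h compound exposure, 37 °C; CellTiter-Glo; media-only wells and DMSO plates as controls; concentration-effect fits on corrected data.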
# ELG1 repair inh: blocks ELG1-dependent DNA repair in HEK293T cells. HEK293T ELG1-luciferase reporter, luminescence, 16 h; DNA damage induced by 5-fluorouridine. AID 504467. Potency, µM (top dose mostly 46.1 µM), hits mostly inhibitors. 330,000 compounds, 2.3% hits; further: nearly all actives have a fitted effect of over 55% in size
#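 HEK293T cells expressing luciferase-tagged ELG1 (2,000/well) received 5-Fluorouridine plus compound or DMSO for 16 hr at 37 °C. Luciferase was read by ONE-Glo luminescence after 30 min at room temperature.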
# KB-V1 MDR tox: KB-V1 MDR subline cytotoxicity | KB-V1 MDR cells viability, CellTiter-Glo, 72 h | Potency, µM (doses to about 46.1 µM), most hits filed as cytotoxic | 400,000 compounds, 3.4% hits; further: nearly all actives have a fitted effect of over 60% in size
#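 KB-V1 MDR subline cells in DMEM (phenol-red free, 10% FBS) exposed to compounds in qHTS concentration series for 72 h at 37 degrees C. Viability read by CellTiter-Glo luminescence; concentration-effect curves fitted after normalization and correction.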
# A number is an active result; n = inactive; u = inconclusive; x = no result shown. The list is not random: actives were taken first. Their share in the collection is about 8.2%. The call rests on the fitted dose curve; in most records, active means well fitted curve in the direction sought with a large enough effect; inconclusive means small, poorly fitted or top-dose-only effect, or another doubt; inactive means no such curve, though single readings can be large; an effect the other way counts as inactive or inconclusive.
SMILES,MCF10A rerep,SW480 rerep,KB-3-1 tox,ELG1 repair inh,KB-V1 MDR tox
O=C(N/N=C/c1ccc(F)cc1)c1cc(-c2ccco2)nc2ccccc12,13µM,u,u,n,u
O=C(NC1CCCC1)C1C(c2ccc(C(F)(F)F)cc2)=Nc2ccccc2N1C(=O)c1cc2ccccc2[nH]1 (centres undefined),x,x,u,x,13µM
CC(=O)Nc1ccc(C(=O)OCC(=O)NC(=O)NCc2ccccc2)cc1,x,x,n,x,n
C[C@@H]1CN([C@@H](C)CO)C(=O)Cc2cc(NC(=O)Nc3ccc(C(F)(F)F)cc3)ccc2O[C@@H]1CN(C)S(=O)(=O)c1ccc(Cl)cc1,u,n,u,21µM,n
C#C[C@]1(OC(C)=O)CCC2C3CCC4=CC(=O)CC[C@@H]4C3CC[C@@]21C (some centres undefined),n,n,u,n,9.2µM
CCOC(=O)C(CC)(CC)C(=O)/C=C/c1cccc(Br)c1,18.4µM,u,u,x,u
O=C(Nc1cccc(Br)c1)c1ccc(CN2CCc3ccccc3C2)cc1,26µM,18µM,u,u,u
COc1cc(CN2CCc3ccccc3C2)cc([N+](=O)[O-])c1O,n,n,n,n,n
COc1cccc(CNC(=O)Cn2ncn3nc(-c4cccs4)cc3c2=O)c1,x,x,n,x,n
O=[N+]([O-])c1ccc(Nc2cccc3c2[nH]c2c(-c4ccccc4)nccc23)c([N+](=O)[O-])c1,n,n,n,x,u
COc1ccccc1-c1cn[nH]c1-c1ccc(OCc2ccccc2)cc1O,23µM,u,u,u,n
Cc1cccc(C(c2sc3nc(-c4ccco4)nn3c2O)N2CCN(c3ccccc3)CC2)c1 (centres undefined),x,x,n,x,n
Cc1cccc(N2CCN(C(=S)c3ccc4c(c3)OCO4)CC2)c1,1.3µM,6.5µM,10µM,x,n
CCn1c(SCC(=O)Nc2nccs2)nnc1-c1ccc(S(=O)(=O)N2CCCCCC2)cc1,n,n,n,20.6µM,u
O=C(COC(=O)c1ccc(F)c([N+](=O)[O-])c1)NC(=O)NCc1ccccc1,20.6µM,u,n,u,u
CCCCCNc1nc(N2CCCC2)c2c(c1C#N)CCN(C)C2,11µM,u,u,n,23µM
O=C(c1cc(-c2ccccc2)nc2ccccc12)N1CCN(c2ccccn2)CC1,u,n,u,u,u
COc1ccc(Nc2ncnc3onc(C)c23)c(OC)c1,x,x,n,x,n
Cc1nn(-c2ccccn2)c2c1C(=O)C(Br)CC2 (centres undefined),u,n,n,n,n
O=C(CN(C(=O)c1csnn1)c1cccc2c1CCCC2)NCc1ccccc1,u,n,n,n,n
CS(=O)(=O)N1CCN(C(=O)c2cc(-c3cccnc3)nc3ccc(Cl)cc23)CC1,n,n,n,u,n
O=C1CC(c2ccccc2)=Nc2ccc(Br)cc2N1,n,u,u,n,15µM
O=C(CSc1nc2c(c(=O)[nH]1)CN(Cc1ccc(F)cc1)CC2)Nc1cccc(C(F)(F)F)c1,x,x,n,x,n
CCCCn1c(SCC(=O)Nc2cc(C)on2)nc2c1c(=O)n(C)c(=O)n2C,n,n,n,u,14.6µM
O=c1cc(N2CCCCC2)c(-c2ccccc2)nn1Cc1cccc(Cl)c1,21µM,n,n,n,n
SMILES,MCF10A rerep,SW480 rerep,KB-3-1 tox,ELG1 repair inh,KB-V1 MDR tox
COc1cc(/C=C/c2cc(C(F)(F)F)[nH]c(=O)n2)cc(OC)c1OC,u,21µM,u,u,n
N=c1c(C(=O)NCc2ccco2)cc2c(=O)n3ccccc3nc2n1CCc1ccccc1,8.2µM,13µM,18µM,n,21µM
CCC(C)NC(=O)c1ccc2nc(-c3cccs3)c(-c3cccs3)nc2c1 (centres undefined),x,x,10.3µM,x,n
O=C1CC(c2ccccc2)=NN1c1nc(-c2ccccc2)cs1,16µM,n,n,n,n
C=CCn1c(-c2cccn(Cc3cccc(Cl)c3)c2=O)n[nH]c1=S,n,n,n,n,23.1µM
Fc1cccc(Cl)c1CSc1ccc(-c2cccnc2)nn1,23.1µM,n,n,u,n
CN1CCN(c2ncc3c(n2)CCN(Cc2cc(Br)cs2)C3)CC1,x,x,n,x,n
COc1ccccc1N1CCN(Cc2ccc(O)c3ncccc23)CC1,u,u,5.2µM,u,u
Cc1c(C(=O)N2CCCCC2)oc2ccc(Br)cc12,n,n,n,u,u
c1ccc(-c2nn3c(Cn4nnc5ccccc54)nnc3s2)nc1,n,n,n,n,18µM
CC1CCC(NC(=O)C2CCN(c3nc4ccccc4s3)CC2)CC1 (centres undefined),n,n,u,n,7.3µM
Cc1ccc(Cn2ncc3c(N4CCN(C)CC4)ncnc32)cc1,n,n,n,u,u
Cc1sc(NC(=O)c2ccco2)c(C(c2cccnc2)N2CCN(C)CC2)c1C (centres undefined),u,n,n,n,n
O=C(NCCc1ccccc1)c1nccc2ccccc12,n,n,n,u,n
O=C(Nc1cccc(Oc2ccccc2)c1)C1Cc2c(-c3ccccc3)ccnc2O1 (centres undefined),x,x,n,x,u
Cc1[nH]c(-c2ccc(F)cc2)cc1C(=O)N1CCN(c2cccc(Cl)c2)CC1,9.2µM,u,n,n,u
S=c1[nH]cnc2scc(-c3ccc(Cl)cc3)c12,u,n,u,16µM,u
COc1ccc(/C=N/OCC(=O)N=Nc2c(O)[nH]c3ccc(Br)cc23)cc1OC,u,n,n,13µM,n
O=C(Nc1ncccc1O)c1ccc(NS(=O)(=O)c2ccc3[nH]c(=O)[nH]c3c2)cc1,n,16.4µM,u,n,n
Cc1cc(/C=C(\C#N)C(=O)OCC(=O)N(C)c2c(N)n(Cc3ccccc3)c(=O)[nH]c2=O)c(C)n1CC(C)C,x,x,n,x,n
N#CC1=C(N)N2C(=C(C#N)C1c1ccc(Br)cc1)Nc1ccccc12 (centres undefined),2.1µM,16µM,n,2.9µM,n
CC(=O)Oc1ccc2oc(/C=C/N(C)C)c([N+](=O)[O-])c2c1,n,n,n,u,n
COc1ccc2sc(-c3ccccc3OC)c(-c3ccc(O)cc3)c2c1,16.4µM,n,n,n,n
CC(C)(C)C(=O)Nc1nc(-c2ccccc2)ns1,u,n,u,u,15µM
CC(C)(C)c1ccc(C(=O)CC(Sc2ccc(Cl)cc2)C(=O)O)cc1 (centres undefined),23.1µM,u,u,u,u
CC(C)(C)SCCNC(=O)/C=C/c1ccc(F)cc1,n,n,n,u,n
COc1ccc(Br)cc1S(=O)(=O)N1CCN=C1c1ccccc1,n,n,x,n,x
N#C/C(=C\c1cccc(NC(=O)c2ccccc2Cl)c1)C(=O)NCCc1ccccc1,u,18µM,u,15µM,n
COc1ccc(CCNC(=O)c2ccc3c(c2)N(Cc2ccc(F)cc2)CCS3)c(OC)c1,n,n,u,n,n
CCc1cc2c(=O)c(-c3cnn(-c4ccccc4)c3)c(C(F)(F)F)oc2c(CN(C)C)c1O,n,n,n,n,1.8µM
